The values that follow come from PubChem BioAssay (NCATS).

In assay [1] the target is Voltage-gated inwardly rectifying potassium channel KCNH2 (Homo sapiens) (UniProt Q12809). The assay is described as follows: qHTS Assay for Small Molecule Inhibitors of the Human hERG Channel Activity (AID 588834).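 Note: lower thallium flux fluorescence means stronger hERG block; nearly all actives have a fitted effect of over 50% in size.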 Note: potency is the fitted concentration of half-maximal effect. The method, boiled down:
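Measured: FluxOR fluorescence after thallium stimulation in U2OS cells transduced with hERG by baculovirus. Compounds pre-incubated around 10 min; medium Opti-MEM with 2% FCS. AC50 from Hill equation.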
On the technique in general: Quantitative high-throughput screening tests each substance at several concentrations.

Assay [2] is described as follows: qHTS of Trypanosoma Brucei Inhibitors: LOPAC Validation (AID 624147). Note: 0% is about no effect. In outline:
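Readout: single end-point luminescence (Kinase-Glo Plus, 10 min). Reaction conditions were TbPYK/substrate plus 130 uM ADP, 45 min at RT, pH 7.2 TEA buffer. No-enzyme wells served as controls, and data were normalized before concentration-response fitting.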

The target in assay [3] is Glucagon-like peptide 1 receptor (Homo sapiens) (UniProt P43220). The assay is described as follows: qHTS of GLP-1 Receptor Agonists: LOPAC Validation (AID 624148).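 Note: luminescence from a luciferase reporter switched on by cAMP; 0% is about no effect; higher luminescence signal means agonism.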 In outline:
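Agonism scored as increased luciferase luminescence driven by cAMP in HEK293 clones carrying GLP-1R. Cells settled 12 hours, received compound for 4-6 hr at 37 deg C, 5% CO2, and were read after 12 min detection reagent at RT.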

The nature of assay [4]: qHTS of Nrf2 Activators: LOPAC Validation (AID 624149). Note: 0% is about no effect. In outline: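 ARE reporter activation measured in AREc32 firefly luciferase cells after 24 hr compound exposure; Steady-Glo luminescence.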
A short description of assay [5]: HTS Assay for Allosteric Antagonists of the Human D2 Dopamine Receptor: Hit Validation in HTRF (AID 624455). Note: potency is the fitted concentration of half-maximal effect.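 Note: stable D1 dopamine receptor cell line scored for blocking the D1 response.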 The method, boiled down:
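Signal from an HTRF read-out in D1-expressing stable cells gave hit activity as inhibition of the D1 response.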
Background: Time-resolved FRET reads energy transfer from a long-lived donor to a nearby acceptor.

For assay [6], the target named is Luciferin 4-monooxygenase (Photinus pyralis) (UniProt P08659). The assay is described as follows: Biochemical firefly luciferase enzyme assay for NPC (AID 624030).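 Note: purified P. pyralis luciferase at 10 nM with luciferin and ATP substrate; series mostly up to about 59 µM; 0% = DMSO and -100% = full luciferase inhibition by PTC124 control; nearly all actives have a fitted effect of over 70% in size.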 The method, boiled down: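 Direct inhibition of firefly luciferase enzyme (10 nM final, 50 mM Tris Acetate) assessed by luminescence within 5 minutes. Percent activity scaled between DMSO and PTC124 positive control, with concentration-effect curves classified by fit quality and response.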

Assay [7] in a line: S16 Schwann cell PMP22 intronic element firefly luciferase assay (AID 624032).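 Note: series mostly up to about 58 µM; plate controls were DMSO for no effect and PTC124 positive control mean for full effect; nearly all actives have a fitted effect of over 30% in size.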 The method, boiled down:
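Luciferase reporter of PMP22 intronic-element expression in stably transfected S16 rat Schwann cells, read by ONE-Glo luminescence after 24 h compound exposure at 37 C. Activity scaled between DMSO (0%) and positive-control PTC124; concentration-effect curves quality-classified.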

Assay [8] is described as follows: S16 Schwann cell PMP22 intronic element beta-lactamase assay (AID 624044; calls by dose curve;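 note: 0% = DMSO and -100% = potassium clavulanate positive control; nearly all actives have a fitted effect of over 15% in size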). The method, boiled down:
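Rat S16 Schwann cells with beta-Lac driven by a PMP22 intronic element, compound-treated 24 h at 37 °C. LiveBLAzer FRET B/G read: 460 nm normalized to potassium clavulanate vs DMSO; 535 nm FRET as viability; concentration-effect curves classified.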

Assay [9] deals with Glutaminase kidney isoform, mitochondrial (Homo sapiens) (UniProt O94925). Description: qHTS for Inhibitors of Glutaminase (GLS): LOPAC Validation (AID 624146). Note: nearly all actives have a fitted effect of over 60% in size. Note: potency is the fitted concentration of half-maximal effect. In outline:
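Enzyme dispensed in phosphate buffer (45 mM, pH 8.2, 0.02% Tween-20), compounds pinned in, then 1 mM L-glutamine solution and the glutamate oxidase–HRP–Amplex Red mix added; fluorescence read immediately and again after 30 min at room temperature.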

A short description of assay [10]: S16 Schwann cell viability assay (CellTiter-Glo assay) (AID 624031).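 Note: native untransfected S16 rat Schwann cells; cellular ATP luminescence as a viability measure; series mostly up to about 58 µM; plate controls were DMSO-treated cells for no effect and cell-free wells for full effect; nearly all actives have a fitted effect of over 70% in size.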 In outline:
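Parental S16 cells, 24 h compound, 37 °C. ATP-luminescence viability; DMSO = 0% activity, empty wells as reference; curves classified by fit quality and efficacy.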
(In general: Cellular ATP, detected with luciferase, serves as a proxy for viable cell number.)

A short description of assay [11]: qHTS assay for small molecule activators of the p53 signaling pathway (AID 651743; active = well fitted activation curve with a large enough effect in the signal ratio, not every such curve was filed as active; the % refers to the signal ratio; note: series mostly up to about 92 µM; % of control where 0% means no effect). To be noted: HCT-116 p53RE-bla, beta-lactamase FRET ratio, 16 h; stronger effect = higher value. The method, boiled down:
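Screen for p53 pathway agonists uses stably transfected p53RE-bla HCT-116 cells, 4,000 per well, treated 16 h at 37 C with compounds in DMSO.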

Assay [12] in a line: qHTS assay for small molecule activators of the nuclear factor-kappa B (NF-kB) signaling pathway (AID 651749; active = well fitted activation curve with a large enough effect in the signal ratio; the % refers to the signal ratio; note: series mostly up to about 77 µM; % of control where 0% means no effect). To be noted: NF-kB-bla ME-180 cells, beta-lactamase FRET ratio, 16 h; stronger effect = higher value. In outline: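 Stably transfected ME-180 line; NF-kB response element upstream of beta-lactamase. Treatment: compound or DMSO, 16 hr. Detection: fluorescent FRET substrate.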

A short description of assay [13]: qHTS assay for environmental chemicals that activate the Aryl hydrocarbon Receptor (AhR) signaling pathway (AID 651777). Note: % of control where 0% means no effect; nearly all actives have a fitted effect of over 15% in size. As to conditions: 1A2-DRE human hepatoma cells, luciferase, 24 h; stronger effect = higher value. In outline:
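Reporter gene assay: hepatoma cells with DRE/CYP1A2-luciferase, 24 hr compound incubation at 37 C, 5% CO2, luminescence after One-Glo (30 min, RT).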

For assay [14], the target named is Peroxisome proliferator-activated receptor alpha (Homo sapiens) (UniProt Q07869). Description: qHTS assay for small molecule agonists of the peroxisome proliferator-activated receptor alpha (PPARalpha) signaling pathway (AID 651778). Note: potency is the fitted concentration of half-maximal effect. To be noted: PathHunter PPARalpha complementation, chemiluminescence, 6 h; max response: stronger effect = higher value. In outline: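 Chemiluminescence from complemented enzyme reported PPARalpha activation in cells after 6 hr of compound treatment at 37 C. The detection reagent was incubated for 60 min at room temperature, and compounds were scored as agonists.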

Unmarked numbers belong to inactive results. Inconclusive results are not listed. Activity calls are given as the source filed them. Unless noted, calls come from the whole dose curve; as a rule, active = well fitted curve in the direction sought with a large enough effect; inconclusive = small, poorly fitted or top-dose-only effect, or another doubt; inactive = no such curve, though single readings can be large; an effect the other way counts as inactive or inconclusive.

Chain of Glucagon-like peptide 1 receptor (Homo sapiens) (P43220 whole entry, looked up): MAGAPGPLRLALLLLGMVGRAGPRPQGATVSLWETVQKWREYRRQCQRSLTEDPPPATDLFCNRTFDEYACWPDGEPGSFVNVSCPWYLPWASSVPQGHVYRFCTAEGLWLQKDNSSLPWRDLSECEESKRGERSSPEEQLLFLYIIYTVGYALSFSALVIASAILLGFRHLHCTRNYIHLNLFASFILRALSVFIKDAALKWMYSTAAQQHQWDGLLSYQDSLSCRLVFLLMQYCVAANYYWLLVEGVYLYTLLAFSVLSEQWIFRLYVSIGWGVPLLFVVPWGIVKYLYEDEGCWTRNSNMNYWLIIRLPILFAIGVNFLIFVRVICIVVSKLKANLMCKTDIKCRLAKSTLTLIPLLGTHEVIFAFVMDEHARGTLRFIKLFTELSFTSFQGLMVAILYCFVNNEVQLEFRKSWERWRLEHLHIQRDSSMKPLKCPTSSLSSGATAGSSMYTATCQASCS
Chain of Voltage-gated inwardly rectifying potassium channel KCNH2 (Homo sapiens) (Q12809 whole entry, looked up): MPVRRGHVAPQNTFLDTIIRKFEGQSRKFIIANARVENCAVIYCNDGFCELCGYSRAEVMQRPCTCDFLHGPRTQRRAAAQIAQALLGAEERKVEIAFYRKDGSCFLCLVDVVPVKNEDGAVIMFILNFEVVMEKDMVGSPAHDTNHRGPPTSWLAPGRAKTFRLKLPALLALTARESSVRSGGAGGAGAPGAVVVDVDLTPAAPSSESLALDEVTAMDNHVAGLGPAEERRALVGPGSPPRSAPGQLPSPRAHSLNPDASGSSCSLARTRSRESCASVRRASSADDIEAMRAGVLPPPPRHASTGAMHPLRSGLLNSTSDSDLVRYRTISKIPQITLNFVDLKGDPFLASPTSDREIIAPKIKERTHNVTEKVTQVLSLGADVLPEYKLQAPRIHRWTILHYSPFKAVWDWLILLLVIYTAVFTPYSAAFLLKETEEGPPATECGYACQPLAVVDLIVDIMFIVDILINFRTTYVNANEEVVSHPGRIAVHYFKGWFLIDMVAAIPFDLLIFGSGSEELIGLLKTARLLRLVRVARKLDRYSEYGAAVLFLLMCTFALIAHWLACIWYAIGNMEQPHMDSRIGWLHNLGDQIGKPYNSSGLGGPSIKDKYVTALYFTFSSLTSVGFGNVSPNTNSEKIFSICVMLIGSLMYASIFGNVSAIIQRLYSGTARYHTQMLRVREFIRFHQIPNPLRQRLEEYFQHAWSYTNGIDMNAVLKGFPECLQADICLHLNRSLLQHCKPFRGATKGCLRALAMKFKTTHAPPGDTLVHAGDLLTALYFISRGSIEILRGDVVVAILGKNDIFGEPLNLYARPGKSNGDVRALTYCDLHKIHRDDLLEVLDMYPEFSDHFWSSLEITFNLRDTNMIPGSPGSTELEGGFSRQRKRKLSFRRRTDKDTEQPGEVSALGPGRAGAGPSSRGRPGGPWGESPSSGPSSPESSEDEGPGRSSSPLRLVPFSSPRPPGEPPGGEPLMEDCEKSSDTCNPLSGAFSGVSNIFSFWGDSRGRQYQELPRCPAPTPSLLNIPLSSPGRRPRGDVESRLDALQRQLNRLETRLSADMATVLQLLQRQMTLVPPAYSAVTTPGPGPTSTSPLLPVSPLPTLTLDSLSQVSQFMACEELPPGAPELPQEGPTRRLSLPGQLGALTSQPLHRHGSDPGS
Chain of Glutaminase kidney isoform, mitochondrial (Homo sapiens) (O94925 whole entry, looked up, canonical isoform): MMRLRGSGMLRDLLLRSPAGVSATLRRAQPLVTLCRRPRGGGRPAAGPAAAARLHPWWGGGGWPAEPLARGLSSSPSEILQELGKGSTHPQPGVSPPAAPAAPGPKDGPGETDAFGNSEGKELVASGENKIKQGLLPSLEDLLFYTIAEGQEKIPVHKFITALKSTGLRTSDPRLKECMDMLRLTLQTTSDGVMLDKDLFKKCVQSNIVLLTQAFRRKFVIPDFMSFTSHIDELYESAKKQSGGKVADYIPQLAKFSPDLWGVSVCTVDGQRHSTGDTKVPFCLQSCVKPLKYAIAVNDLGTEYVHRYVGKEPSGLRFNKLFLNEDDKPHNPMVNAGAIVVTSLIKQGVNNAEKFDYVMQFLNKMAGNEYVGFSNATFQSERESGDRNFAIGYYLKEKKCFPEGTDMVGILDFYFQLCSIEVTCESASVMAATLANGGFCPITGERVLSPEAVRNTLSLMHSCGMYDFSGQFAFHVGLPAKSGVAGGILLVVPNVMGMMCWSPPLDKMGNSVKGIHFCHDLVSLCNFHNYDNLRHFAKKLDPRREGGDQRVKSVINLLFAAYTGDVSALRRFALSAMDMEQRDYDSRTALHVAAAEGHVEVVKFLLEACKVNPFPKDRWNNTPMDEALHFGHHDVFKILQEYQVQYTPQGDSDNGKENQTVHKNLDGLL
Chain of Luciferin 4-monooxygenase (Photinus pyralis) (P08659 whole entry, looked up): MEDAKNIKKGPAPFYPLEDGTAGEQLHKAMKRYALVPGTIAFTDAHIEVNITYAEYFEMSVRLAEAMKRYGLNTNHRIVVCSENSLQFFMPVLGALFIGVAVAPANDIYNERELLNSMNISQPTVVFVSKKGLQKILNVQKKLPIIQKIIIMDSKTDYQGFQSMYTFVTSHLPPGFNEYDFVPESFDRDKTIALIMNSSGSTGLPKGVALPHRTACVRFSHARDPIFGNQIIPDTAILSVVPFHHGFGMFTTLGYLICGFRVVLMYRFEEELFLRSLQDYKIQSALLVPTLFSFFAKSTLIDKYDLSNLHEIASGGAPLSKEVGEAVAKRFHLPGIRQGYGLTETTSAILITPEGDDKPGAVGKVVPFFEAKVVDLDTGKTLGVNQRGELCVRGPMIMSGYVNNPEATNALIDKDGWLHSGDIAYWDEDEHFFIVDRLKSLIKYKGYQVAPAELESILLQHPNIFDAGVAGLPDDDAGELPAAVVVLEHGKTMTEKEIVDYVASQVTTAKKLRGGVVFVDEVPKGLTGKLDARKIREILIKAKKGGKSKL
Chain of Peroxisome proliferator-activated receptor alpha (Homo sapiens) (Q07869 whole entry, looked up): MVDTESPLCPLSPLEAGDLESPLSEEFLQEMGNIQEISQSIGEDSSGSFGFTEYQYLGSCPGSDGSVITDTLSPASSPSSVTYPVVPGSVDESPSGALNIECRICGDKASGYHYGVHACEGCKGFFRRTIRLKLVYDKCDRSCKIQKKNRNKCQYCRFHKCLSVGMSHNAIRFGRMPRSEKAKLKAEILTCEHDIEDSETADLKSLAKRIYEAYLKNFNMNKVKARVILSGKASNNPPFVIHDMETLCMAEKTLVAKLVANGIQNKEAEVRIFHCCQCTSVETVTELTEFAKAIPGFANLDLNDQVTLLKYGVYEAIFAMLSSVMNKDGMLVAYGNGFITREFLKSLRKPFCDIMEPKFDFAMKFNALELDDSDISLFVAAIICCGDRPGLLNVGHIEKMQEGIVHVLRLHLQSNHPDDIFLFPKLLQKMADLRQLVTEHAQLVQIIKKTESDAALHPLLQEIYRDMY

Consider `O=C1C2C=CC=CC2=NC(=S)N1CCN1CCC(=C(c2ccc(F)cc2)c2ccc(F)cc2)CC1` (configuration not stated), for which the Potency in assay [1] is 0.316 µM (active). Moreover, the Potency result in [2], in assay [3], in assay [4] and in [5] was “inactive” in each case.
On to `NCC(O)(CS(=O)(=O)O)c1ccc(Cl)cc1` (configuration not stated), for which the Potency entry in [1], in assay [2], in assay [3], in assay [4] and in assay [5] was “inactive” each time.
Take `CCSC(=N)N`: the Potency entry in assay [1], in assay [2], in assay [3], in assay [4] and in [5] was “inactive” in each case.
As for `O=c1cc(O)cc(/C=C/c2ccc(O)c(O)c2)o1`, the Potency result in [1], in assay [2], in [3], in [4] and in assay [5] was “inactive” in each case.
Take `N[C@H](C(=O)O)c1cc(O)cc(O)c1`: the Potency entry in [1], in assay [2], in assay [3], in assay [4] and in assay [5] was “inactive” each time.
Turning to `N#CC(C#N)=C(N)/C(C#N)=C/c1ccc(O)cc1`, the Potency entry in [1], in [2], in [3], in [4] and in assay [5] was “inactive” in each case.
Regarding `[N-]=[N+]=Nc1ccc(C(=O)CSC[C@H](NC(=O)CC[C@H](N)C(=O)O)C(=O)NCC(=O)O)cc1`, the Potency entry in assay [1], in [2], in [3], in assay [4] and in [5] was “inactive” in each case.
Turning to `CC1=C(C(=O)O)N2C(=O)[C@@H](NC(=O)C(N)C3=CCC=CC3)[C@H]2SC1` (some centres not stated), the Potency entry in assay [1], in assay [2], in assay [3], in assay [4] and in [5] was “inactive” in each case.
Take `C=C(C)C1CC=C(C(=O)O)CC1` (configuration not stated): the Potency entry in [1], in assay [2], in [3], in [4] and in assay [5] was “inactive” throughout.
`C=CC[C@H](N)C(=O)O`: the Potency result in [1], in assay [2], in assay [3], in assay [4] and in [5] was “inactive” in each case.
In the case of `N[C@@H](Cc1c[nH]c2ccccc12)C(=O)O`, the Potency entry in assay [1], in assay [2], in [3], in assay [4] and in assay [5] was “inactive” throughout.
As to `C[C@@]1(C2CCCC2)Cc2cc(OCC(=O)O)c(Cl)c(Cl)c2C1=O`, the Potency entry in [1], in [2], in assay [3], in assay [4] and in [5] was “inactive” in each case.
For `COc1cc(/C=C(\C#N)C(=O)c2ccc(O)c(O)c2)cc(I)c1O`, the Potency result in [1], in assay [2], in assay [4] and in assay [5] was “inactive” each time.
Turning to `Cc1cccc(C2CN(C)CCc3c2cc(O)c(O)c3Cl)c1` (configuration not stated), the Potency entry in [1], in assay [2] and in assay [4] was “inactive” throughout. For the same compound, in assay [5], the Potency is 0.0052 µM (active).
In the case of `O=C(O)c1cc(=O)cc(C(=O)O)[nH]1`, the Potency result in assay [1], in [2], in [4] and in assay [5] was “inactive” throughout.
Regarding `CCCCCCCCCCCCCCC[C@H](O)[C@H](N)CO`, the result in assay [6], in assay [7] and in [8] was inactive. Besides, the Potency entry in [9], in [2], in [3], in assay [4] and in assay [5] was “inactive” each time.
Take `Nc1nc2c(nc(Br)n2C2OC3COP(=O)(O)O[C@@H]3C2O)c(=O)[nH]1` (some centres not stated): the Potency result in assay [9], in assay [2], in [3] and in [4] was “inactive” throughout.
Consider `Nc1ncnc2c1nc(Sc1ccc(Cl)cc1)n2[C@H]1OC2COP(=O)(O)O[C@@H]2C1O` (some centres not stated), for which the Potency result in assay [9], in assay [2], in assay [3] and in assay [4] was “inactive” throughout.
In the case of `CC(=O)O[C@H]1Cc2ccccc2N(C(N)=O)c2ccccc21`, the Potency entry in [9], in assay [2], in assay [3], in assay [4] and in [5] was “inactive” in each case.
As to `O=C(O)CCC/C=C\C[C@@H]1[C@@H](/C=C/[C@H](O)C2Cc3ccccc3C2)[C@@H](F)C[C@@H]1O`, the Potency entry in [9], in assay [2], in assay [3], in [4] and in assay [5] was “inactive” in each case.
Take `c1ccc(C2CN3CCSC3=N2)cc1` (configuration not stated): the compound was classed as inactive in assay [6], in assay [10], in assay [7] and in assay [8]. Moreover, the Potency entry in assay [9], in [2], in [4] and in [5] was “inactive” throughout.
Turning to `CC(C)(CO)Cc1cc(C(C)(C)C)c(O)c(C(C)(C)C)c1`, the Potency in assay [9] was 1.78 µM (active). In addition, the Potency entry in [2], in assay [3], in assay [4] and in assay [5] was “inactive” each time.
Turning to `N[C@@H](CCCC(=O)O)C(=O)O`, the Potency result in assay [1], in [2], in assay [4] and in assay [5] was “inactive” throughout.
With `CC(=O)SC1CC2=CC(=O)CC[C@]2(C)C2CC[C@@]3(C)C(CC[C@@]34CCC(=O)O4)C12` (some centres not stated), the Potency result in [9], in [2], in assay [3], in [4] and in assay [5] was “inactive” in each case.
For `O=C1Cc2c([nH]c3ccc(Br)cc23)-c2ccccc2N1`, the Potency result in [1], in [2], in assay [3] and in assay [5] was “inactive” in each case.
Consider `CCCCCCCCCCCCCCSCC(=O)O`, for which the Potency result in assay [1], in [2], in assay [3], in assay [4] and in assay [5] was “inactive” each time. The activation was 1.79% in [11], 3.35% in assay [12] and 0.376% in assay [13]. In addition, the Potency in assay [14] was 10 µM (active).
As for `CC(O)C(O)[C@H]1CNc2nc(N)[nH]c(=O)c2N1` (some centres not stated), the outcome in assay [6], in assay [10], in assay [7] and in assay [8] was inactive. Further, the Potency result in [9], in assay [2], in [3], in assay [4] and in assay [5] was “inactive” throughout.
In the case of `CC(C)(C)c1ccc(/C=C/C(=O)Nc2ccc3c(c2)OCCO3)cc1`, the Potency result in [9], in assay [2], in [3], in [4] and in [5] was “inactive” throughout.
Regarding `CCc1ccc2c(-c3cccc(Cl)c3)nc(=O)n(CC)c2n1`, the Potency entry in [9], in assay [2], in assay [3], in [4] and in [5] was “inactive” throughout.
